Experiments:
Experiment in all cases: PBM binding z-score (relative to random genomic background probes); higher = stronger binding; sequences stand for … in GC…GCGATTGACAGCGTAGAATGAAGG
[1] = test system: FXR:RXRa (NR concentration 270 nM, RXRa partner concentration 90 nM)
Summary of the method: (§1)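 On custom Agilent 4×180K arrays, double-stranded probes with 34-nt variable regions carried direct-repeat seeds, single-nucleotide variants, half-site ablations or random human genomic background. Ligand-free nuclear receptor dimers were applied for 1 h, and binding was read with antibodies against each partner (one per run). Binding z-scores come from regression-normalized fluorescence, with the random background probes as reference.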

[2] = test system: LXRa:RXRa (NR concentration 270 nM, RXRa partner concentration 90 nM)
Summary of the method: as §1

[3] = test system: LXRa homodimer (NR concentration 270 nM)
Summary of the method: as §1

[4] = test system: LXRb:RXRa (NR concentration 270 nM, RXRa partner concentration 90 nM)
Summary of the method: as §1

[5] = test system: LXRb homodimer (NR concentration 270 nM)
Summary of the method: as §1

[6] = test system: PPARa:RXRa (NR concentration 270 nM, RXRa partner concentration 90 nM)
Summary of the method: as §1

[7] = test system: PPARg:RXRa 270nM:90nM, anti-RXR (NR concentration 270 nM, RXRa partner concentration 90 nM)
Summary of the method: as §1

[8] = test system: PPARg:RXRa 30nM:10nM, anti-RXR (NR concentration 30 nM, RXRa partner concentration 10 nM)
Summary of the method: as §1

[9] = test system: PPARg:RXRa 90nM:30nM, anti-RXR (NR concentration 90 nM, RXRa partner concentration 30 nM)
Summary of the method: as §1

Sequence | PBM binding z-score [1] | PBM binding z-score [2] | PBM binding z-score [3] | PBM binding z-score [4] | PBM binding z-score [5] | PBM binding z-score [6] | PBM binding z-score [7] | PBM binding z-score [8] | PBM binding z-score [9]
CCTACTGGGCCAAAGGTCATAGATTCCAATGCTC | 4.64 | 4.61 | 3.46 | 4.47 | 0.244 | 6.34 | 10.5 | 11 | 11.5
GATACAGGGTCAGCTAGAGGTCAGAGTATGGAAA | 6 | 5.81 | 3.45 | 4.98 | 0.386 | 5.57 | 5.22 | 1.99 | 3.52
AGTCAAAGGTCACTAGGTAACGTAAGATTCAGCT | 7.63 | 6.45 | 2.46 | 5.48 | 2.78 | 6.42 | 8.5 | 6.26 | 8.47
TCTTGTAGATCAAAGGTCAAGAAAGCCGAAGCCT | 4.71 | 5.21 | 2.41 | 5.03 | 1.25 | 6.32 | 9.37 | 8.45 | 10.1
CGAACTAGGTCAAAGGACACTGAAAGGCGACGTA | 4.53 | 2.6 | 0.187 | 2.15 | -0.198 | 5.49 | 8.98 | 10.1 | 10.8
ATCTCTAGGTCAAAGTTCAGTGAATCCCGAGGAT | 5.79 | 6.34 | 6.95 | 4.67 | 3.69 | 6.3 | 9.63 | 10.4 | 10.7
CCTTACGGTTCACTGACAGGTTATAGCATTTGGA | 1.66 | 2.43 | 1.04 | 1.89 | 0.471 | 2.33 | 1.08 | 0.683 | 0.771
CAAACTAGGTCAAGGTCAAATTCGGTTTGTGCCA | 6.94 | 5.69 | 5.04 | 5.06 | 2.23 | 6.07 | 7.8 | 6.71 | 8.35
TGGCCTAGGTCATGGGCCAGTATACCACGCGAAC | 4.4 | 2.91 | -0.382 | 1.57 | -1.26 | 3.93 | 3.6 | 0.481 | 2.22
GCATACGGGTCAAAGGTTATAGCATGAATAGAAT | 7.92 | 5.85 | 0.463 | 5.74 | 0.733 | 7.06 | 9.95 | 10.1 | 11.7

Reference: the supplement of paper PMC6555819
